Results on 30 compounds are retold here after ChEMBL document CHEMBL4513146, “CO-ADD screening of Karazin Kharkiv National University (Ukraine) compounds”.

In one assay the test system is Klebsiella pneumoniae. Conditions: Concentration 32 ug.mL-1;; ASSAY_TEST Inhibition of Bacterial Growth; detection method Absorption (OD600); MEDIA CAMHB; plate type 384well; NBS; CORNING #3640; time 18 hr.
Another assay deals with Candida albicans. The note with it: Concentration 32 ug.mL-1; ASSAY_TEST Inhibition of Fungal Growth; detection method Absorption (OD530).
Another assay concerns Cryptococcus neoformans. Conditions: Concentration 32 ug.mL-1; ASSAY_TEST Inhibition of Fungal Growth; detection method Resazurin; Absorption (OD600-OD570); plate type 384well; NBS; CORNING #3640. (In general: The colour change of resazurin is a common sign of viable cells or microbes.)

Molecules are shown by their SMILES. Entries with a potency or affinity are not part of this list.

The Inhibition is the relative decrease from the control value, in per cent.

On to `COC(=O)c1ccccc1NC(=O)Cn1nc2c(Oc3ccccc3C)nccn2c1=O`, for which the values for the Inhibition with Klebsiella pneumoniae, in the assay on Candida albicans and in the assay with Cryptococcus neoformans were 8.93%, 0.12% and -8.78%, respectively.
The like results for `Cc1cc2nn(CC(=O)Nc3ccc(C)c(F)c3)c(=O)n2c(Nc2ccc(C)c(F)c2)n1` were, in that order, 13.96%, 19.28% and -10.18%.
With `Cc1ccccc1CSc1nnc2c(=O)n(-c3ccc(F)c(F)c3)ccn12`, the Inhibition with Klebsiella pneumoniae is on record as 9.65%; with Candida albicans it was 4.14%; with Cryptococcus neoformans it was -9.1%.
Regarding `CCCCOc1ccc(-c2cc3c4nnc(SCC(=O)NCc5ccc(C)cc5)n4ccn3n2)cc1`, the Inhibition is recorded as 3.76% in the assay on Klebsiella pneumoniae, 12.04% with Candida albicans and -14.64% in the assay on Cryptococcus neoformans.
For `Cc1ccc(NC(=O)Cn2nc3c(SCc4ccc(Cl)cc4)nccn3c2=O)c(C)c1`, in that order: 13.7%, 0.54% and -21.97%.
The like results for `CCc1nnc2c(SCC(=O)Nc3ccc(OC)c(Cl)c3)nc3ccccc3n12` were, in that order, 11.84%, 5.38% and -21.55%.
For `Cc1ccc(-c2cc3c4nnc(CCC(=O)N5CCN(c6ccccc6F)CC5)n4ccn3n2)cc1C`, in that order: 8.56%, 3.28% and -23.24%.
As to `O=C(Cn1nc2c3cc(-c4ccc(F)cc4)nn3ccn2c1=O)Nc1ccccc1`, the Inhibition in the assay on Klebsiella pneumoniae is given as 5.09%; with Candida albicans, 9.56%; in the assay with Cryptococcus neoformans it was -11.97%.
The like results for `COc1ccc(NC(=O)Cn2nc3c(Oc4ccccc4)nccn3c2=O)cc1OC` were, in that order, 4.37%, 1.92% and -7.08%.
Take `O=C(Cn1nc2ccc(SCc3ccc(Cl)cc3)nn2c1=O)Nc1ccccc1C(F)(F)F`: the Inhibition is on record as 7.36% in the assay on Klebsiella pneumoniae, 1.76% in the assay on Candida albicans and -11.3% with Cryptococcus neoformans.
The like results for `Cc1ccc(-c2cc3c4nn(CC(=O)Nc5ccc6c(c5)OCO6)c(=O)n4ccn3n2)cc1` were, in that order, 10%, 9.65% and -32.25%.
The like results for `CCc1ccc(NC(=O)Cn2nc3c(=O)n(-c4ccc(Br)cc4)ccn3c2=O)cc1` were, in that order, -9.6%, 4.29% and -8.7%.
For `CCc1nnc2c(S(=O)(=O)N(Cc3cccc(OC)c3)c3ccc(F)cc3)cccn12`, in that order: -0.6%, 3.42% and -6.42%.
Regarding `COc1cccc(-n2ccn3c(SCC(=O)NCc4ccc(C)cc4)nnc3c2=O)c1`, the Inhibition is 8.21% with Klebsiella pneumoniae, 2% in the assay with Candida albicans and -8.56% with Cryptococcus neoformans.
As for `Cc1cc(C)c(NC(=O)Cn2nc3c(SC4CCCCC4)nccn3c2=O)c(C)c1`, the Inhibition in the assay on Klebsiella pneumoniae is listed as 10.47%; in the assay with Candida albicans, 13.47%; with Cryptococcus neoformans, -24.78%.
In the case of `Cc1ccc(NC(=O)Cn2nc3c4cc(-c5ccc(C)c(C)c5)nn4ccn3c2=O)c(C)c1`, the Inhibition in the assay with Klebsiella pneumoniae is -6.92%; in the assay with Candida albicans, -0.38%; in the assay with Cryptococcus neoformans it was -15.91%.
The like results for `CCOc1ccc(-n2ccn3c(SCC(=O)Nc4cccc(Cl)c4)nnc3c2=O)cc1` were, in that order, 10.12%, 2.64% and -5.2%.
Take `COc1ccccc1N1CCN(C(=O)Cn2nc3c(Oc4ccc(C)cc4)nccn3c2=O)CC1`: the values for the Inhibition in the assay with Klebsiella pneumoniae, in the assay on Candida albicans and in the assay with Cryptococcus neoformans were 13.94%, 1.98% and -10.45%, respectively.
Regarding `CC(C)Cn1c(=O)c2sccc2n2c(=O)n(CC(=O)NC(C)(C)C)nc12`, the Inhibition in the assay with Klebsiella pneumoniae is reported as 2.39%; in the assay on Candida albicans it was -0.9%; in the assay with Cryptococcus neoformans, -15.87%.
For `COc1ccc(-c2cc3c4nnc(SCC(=O)Nc5ccccc5C(F)(F)F)n4ccn3n2)cc1`, in that order: 8.66%, 3.79% and -13.07%.
For `Cc1ccc(CN(c2cccc(F)c2)S(=O)(=O)c2ccc3nnc(C)n3c2)cc1`, in that order: -4.46%, 1.78% and -8.87%.
`O=C(CSc1nnc2c(=O)n(-c3ccccc3)ccn12)Nc1ccc(F)cc1`: the Inhibition in the assay on Klebsiella pneumoniae is reported as 3.51%; in the assay on Candida albicans, 4.29%; in the assay on Cryptococcus neoformans, -7.32%.
For the compound `Cc1cc2nn(CC(=O)Nc3ccc(F)cc3)c(=O)n2c(Nc2ccccc2C)n1`, the Inhibition was 4.2% in the assay with Klebsiella pneumoniae, 1.24% with Candida albicans and -11.54% in the assay with Cryptococcus neoformans.
For `CCc1nnc2c(S(=O)(=O)N(Cc3ccc(C)cc3)c3ccc(C(C)C)cc3)cccn12`, in that order: 10.84%, 9.31% and -8.19%.
The like results for `CCc1nnc2ccc(S(=O)(=O)N(Cc3ccc(F)cc3)c3ccc(OC)cc3)cn12` were, in that order, 5.94%, -0.37% and -3.5%.
For `CCOC(=O)c1ccccc1NC(=O)CSc1nc2ccccc2n2c(C(C)C)nnc12`, in that order: 12.78%, 1.73% and -19.92%.
For `Cc1cccc(C)c1NC(=O)Cn1nc2ccc(SCc3ccc(Cl)cc3)nn2c1=O`, the Inhibition in the assay on Klebsiella pneumoniae is given as -2.95%; in the assay with Candida albicans, 27.65%; with Cryptococcus neoformans it was -10.13%.
For `COc1cccc(NC(=O)Cn2c(=O)c3nnc(C(C)C)n3c3ccccc32)c1`, in that order: 16.14%, 3.17% and -13.4%.
The like results for `CCOc1ccc(-c2nc(CSc3nc4ccccc4n4c(C(C)C)nnc34)c(C)o2)cc1` were, in that order, 2.25%, -0.51% and -14.56%.
`Cc1c(Cl)cccc1-n1ccn2c(=S)[nH]nc2c1=O`: the Inhibition in the assay with Klebsiella pneumoniae is recorded as 8.12%; with Candida albicans it was 2.5%; in the assay with Cryptococcus neoformans, -13.36%.
